In the library only some 1.7% were active in any assay of this set; here they are far more common.
LYPLA1 counter: blocks human lysophospholipase 1, a PME1 counter-screen; recombinant LYPLA1, FP-Rh probe fluorescence polarization; inhibition, % at 5.9 µM; 320,000 compounds, 0.16% hits; AID 2174;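 active means inhibition above the mean of all tested compounds plus 3 SD, set per campaign, cut at about 14% in these data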;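 further: inhibitors block serine hydrolase probe labeling of LYPLA1 so polarization falls; 0% = enzyme with DMSO and 100% = wells lacking LYPLA1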
Target sequence (O75608 whole entry, looked up): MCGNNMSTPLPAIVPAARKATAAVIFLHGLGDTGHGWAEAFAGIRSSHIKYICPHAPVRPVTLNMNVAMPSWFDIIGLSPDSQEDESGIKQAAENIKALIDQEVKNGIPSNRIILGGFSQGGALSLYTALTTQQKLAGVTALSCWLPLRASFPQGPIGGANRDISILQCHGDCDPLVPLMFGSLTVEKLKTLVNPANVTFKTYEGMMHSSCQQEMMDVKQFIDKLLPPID
EBNA-1 inh: blocks EBNA-1 binding to DNA. EBNA-1 DNA binding, fluorescence polarization. inhibition, % at 14.8 µM. 300,000 compounds, 0.34% hits. AID 1950; in the data active means inhibition above about 28%
ZTA DNA inh: ZTA (EBV) inhibition in EBNA-1 counter-screen. ZTA-DNA binding, fluorescence polarization. inhibition, % at 11 µM. 320,000 compounds, 0.15% hits; in the data active means inhibition above about 33%
Target sequence (P03206 whole entry, looked up): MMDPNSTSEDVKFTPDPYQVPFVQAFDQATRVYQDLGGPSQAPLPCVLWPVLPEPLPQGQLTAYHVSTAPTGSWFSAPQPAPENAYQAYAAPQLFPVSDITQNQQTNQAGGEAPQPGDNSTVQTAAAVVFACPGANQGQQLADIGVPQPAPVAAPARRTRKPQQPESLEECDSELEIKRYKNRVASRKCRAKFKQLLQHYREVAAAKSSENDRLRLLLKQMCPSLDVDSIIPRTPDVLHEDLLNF
LYPLA2 counter: LYPLA2 (human) inhibition in PME1 counter-screen. O95372. recombinant LYPLA2, FP-Rh probe fluorescence polarization. inhibition, % at 5.9 µM. 320,000 compounds, 0.38% hits. AID 2177;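 active means inhibition above the screen-wide mean plus 3 SD, limit set per campaign, cut at about 26% in these data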;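 further: 0% = LYPLA2 with DMSO and 100% = wells lacking LYPLA2 enzyme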
PAD4 inh: blocks human protein arginine deiminase 4 | AID 485272 | 330,000 compounds, 0.41% hits | Q9UM07 | inhibition, % at 6.36 µM | recombinant PAD4, RCA probe fluorescence polarization;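 active means percent inhibition above a cutoff equal to the mean of all tested compounds plus 3 SD, cut at about 15% in these data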;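 further: 0% = PAD4 with RCA probe and DMSO and 100% = probe without PAD4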
GSTO1 counter: counter-screen for RBBP9 inhibitors: inhibitors of human GSTO1 | 300,000 compounds, 1.1% hits | recombinant GSTO1, activity-based probe fluorescence polarization | inhibition, % at 5.96 µM | P78417;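 active means inhibition above the campaign mean inhibition plus 3 SD, cut at about 35% in these data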;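 further: 0% = GSTO1-1 with DMSO and 100% = wells lacking GSTO1-1 enzyme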
Target sequence (P78417 whole entry, looked up): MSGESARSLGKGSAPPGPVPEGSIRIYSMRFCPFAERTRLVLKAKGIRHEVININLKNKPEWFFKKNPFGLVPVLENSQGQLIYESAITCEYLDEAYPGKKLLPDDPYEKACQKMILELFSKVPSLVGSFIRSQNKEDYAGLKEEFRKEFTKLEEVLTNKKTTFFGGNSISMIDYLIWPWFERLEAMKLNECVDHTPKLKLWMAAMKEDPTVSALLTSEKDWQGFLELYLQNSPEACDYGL
EBNA-1 inh conf: EBNA-1 (EBV) inhibition, confirmation | inhibition, % at 14.8 µM | Recombinant EBNA-1 DBD, Cy5-DNA fluorescence polarization | shares compounds with EBNA-1 inh | 830 compounds, 35% hits;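 active means mean inhibition across replicates above a set limit taken from the earlier primary screen, cut at about 28% in these data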;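 further: plate controls were EBNA-1 protein with DMSO for no effect and wells lacking EBNA-1 for full effect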
ZTA counter trip: blocks Epstein-Barr virus ZTA in triplicate, EBNA-1 counter-screen. shares compounds with EBNA-1 inh. Zta-ZRE DNA binding, Cy5 fluorescence polarization. 830 tested, under 10 active. inhibition, % at 11.1 µM. AID 2328;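 active means mean inhibition over triplicates above a set limit taken from the primary EBNA-1 screen, cut at about 37% in these data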;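 further: purified full length Zta protein with Cy5 labeled ZRE DNA probe; 0% = Zta with DMSO and 100% = wells lacking Zta protein; inhibitors lower polarization by freeing the labeled DNA probe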
An asterisk follows results filed as active.

What do the screens show for `CCn1c2ccccc2c2cc(NC(=O)COC(=O)c3ccccc3F)ccc21`?
LYPLA1 counter: -7.0; EBNA-1 inh: 37.1*; ZTA DNA inh: 5.7; LYPLA2 counter: 2.6; PAD4 inh: -4.0; GSTO1 counter: 2.7; EBNA-1 inh conf: 25.2; ZTA counter trip: -4.1

Results for CCOc1ccc2nc(N3CCCCCC3)sc2c1 ?
LYPLA1 counter: -1.0; EBNA-1 inh: -6.8; ZTA DNA inh: -3.7; LYPLA2 counter: 2.7; PAD4 inh: 1.9; GSTO1 counter: 10.0

Results for O=c1cc(-c2ccc(O)c(-c3c(O)cc(O)c4c(=O)cc(-c5ccc(O)cc5)oc34)c2)oc2cc(O)cc(O)c12 ?
LYPLA1 counter: -21.5; EBNA-1 inh: 33.6*; ZTA DNA inh: 2.5; LYPLA2 counter: -34.7; PAD4 inh: -3.7; GSTO1 counter: -0.3; EBNA-1 inh conf: 29.2*; ZTA counter trip: 19.9

How did Cc1cccc(N2CCN(C3=NC(=O)/C(=C\c4cn[nH]c4-c4ccccc4)S3)CC2)c1 do in these assays?
LYPLA1 counter: 2.3; EBNA-1 inh: 67.3*; ZTA DNA inh: -10.4; LYPLA2 counter: 3.3; PAD4 inh: -5.9; GSTO1 counter: 3.1; EBNA-1 inh conf: 29.1*; ZTA counter trip: 11.9

What do the screens show for `O=C(N/N=C/c1ccc(F)cc1)c1cc(-c2ccc3c(c2)OCO3)n[nH]1`?
LYPLA1 counter: -3.4; EBNA-1 inh: 32.1*; ZTA DNA inh: -2.2; LYPLA2 counter: -8.2; PAD4 inh: 1.9; GSTO1 counter: -46.3; EBNA-1 inh conf: 16.1; ZTA counter trip: 4.2

Results for COc1ccc(C)cc1NC(=O)CNC(C)C(=O)Nc1ccc(C(C)=O)cc1 (stereo not drawn) ?
LYPLA1 counter: -0.2; EBNA-1 inh: -17.7; ZTA DNA inh: 4.9; LYPLA2 counter: -4.5; PAD4 inh: -6.4; GSTO1 counter: -0.2

Results for Cc1ccccc1C(=O)Nc1nc2c(C)csc2c(=O)s1 ?
LYPLA1 counter: -8.4; EBNA-1 inh: 54.7*; ZTA DNA inh: 4.0; LYPLA2 counter: -12.2; PAD4 inh: 5.2; GSTO1 counter: 0.5; EBNA-1 inh conf: 5.0; ZTA counter trip: 1.8

What do the screens show for `O=C(NCc1csc(-c2cccs2)n1)Nc1cccc(Cl)c1`?
LYPLA1 counter: -2.5; EBNA-1 inh: 28.4*; ZTA DNA inh: 8.0; LYPLA2 counter: -3.1; PAD4 inh: 7.8; GSTO1 counter: 6.1; EBNA-1 inh conf: 22.9; ZTA counter trip: 4.1

How did COc1ccc(C(=S)N2CCN(c3cccc(Cl)c3)CC2)cc1 do in these assays?
LYPLA1 counter: -0.6; EBNA-1 inh: -7.6; ZTA DNA inh: -3.9; LYPLA2 counter: 3.3; PAD4 inh: -0.6; GSTO1 counter: -18.4

Results for CN(CC(=O)Nc1ccc(OC(F)(F)F)cc1)S(=O)(=O)c1cnc[nH]1 ?
LYPLA1 counter: -1.8; EBNA-1 inh: -11.8; ZTA DNA inh: 9.0; LYPLA2 counter: -6.3; PAD4 inh: 1.4; GSTO1 counter: 5.2

How did Oc1c(Cl)cc(Cl)cc1CNn1cnnc1 do in these assays?
LYPLA1 counter: -5.1; EBNA-1 inh: 3.2; ZTA DNA inh: 3.7; LYPLA2 counter: -3.4; PAD4 inh: 3.5; GSTO1 counter: 1.1

Results for O=C(CN1CCN(c2ccc(O)cc2)CC1)N(C1CC1)C1CCS(=O)(=O)C1 (stereo not drawn) ?
LYPLA1 counter: 1.1; ZTA DNA inh: -1.6; LYPLA2 counter: 2.7; PAD4 inh: 2.3

What do the screens show for `CC(C)CCN1CCN(Cc2nc3c(s2)CCCC3)CC1CCO` (stereo not drawn)?
LYPLA1 counter: -1.1; EBNA-1 inh: -1.5; ZTA DNA inh: 6.9; LYPLA2 counter: 1.0; PAD4 inh: 0.8; GSTO1 counter: -2.7

Results for CCOC(=O)CN(C(=O)CSc1nnc2c(n1)[nH]c1ccc(F)cc12)c1ccccc1 ?
LYPLA1 counter: -6.2; EBNA-1 inh: -7.8; ZTA DNA inh: -21.8; LYPLA2 counter: 0.8; PAD4 inh: -4.1; GSTO1 counter: -11.6

Results for O=C(CSc1ncnc2c1oc1ccccc12)Nc1cccc(F)c1 ?
LYPLA1 counter: 3.4; EBNA-1 inh: 34.4*; ZTA DNA inh: -10.4; LYPLA2 counter: 2.4; PAD4 inh: -3.2; GSTO1 counter: -3.7; EBNA-1 inh conf: 54.2*; ZTA counter trip: 8.7

How did O=C1[C@@H]2Cc3c([nH]c4ccccc34)CN2C(=O)CN1CCO do in these assays?
LYPLA1 counter: 1.5; EBNA-1 inh: 6.5; ZTA DNA inh: -8.2; LYPLA2 counter: 6.0; PAD4 inh: -0.8; GSTO1 counter: -6.1

How did COc1cccc(C(=O)Nc2nc(-c3ccc(S(=O)(=O)N4CCOCC4)cc3)cs2)c1 do in these assays?
LYPLA1 counter: -33.1; EBNA-1 inh: 11.9; ZTA DNA inh: 9.9; LYPLA2 counter: -40.7; PAD4 inh: -1.1; GSTO1 counter: -9.5

How did CO/N=C(/c1nonc1N)N1CCN(c2ccc([N+](=O)[O-])cc2)CC1 do in these assays?
LYPLA1 counter: 2.2; EBNA-1 inh: 33.3*; ZTA DNA inh: -2.9; LYPLA2 counter: 19.6; PAD4 inh: -2.0; GSTO1 counter: 2.6; EBNA-1 inh conf: 7.4; ZTA counter trip: 1.0

Results for Cn1c(=O)c2c(nc(NCc3ccccc3)n2C)n(C)c1=O ?
LYPLA1 counter: -1.6; EBNA-1 inh: 10.8; ZTA DNA inh: 21.9; LYPLA2 counter: -0.6; PAD4 inh: -0.9; GSTO1 counter: 0.2

How did O=C1NC(=O)/C(=C\c2ccc(Oc3ccc([N+](=O)[O-])cn3)cc2)S1 do in these assays?
LYPLA1 counter: 1.6; EBNA-1 inh: -2.5; ZTA DNA inh: 11.0; LYPLA2 counter: 10.6; PAD4 inh: -3.7; GSTO1 counter: -17.9

What do the screens show for `Cc1ccc(-c2csc(NC(=O)CSc3ncn(-c4ccccc4)n3)n2)cc1`?
LYPLA1 counter: -4.5; EBNA-1 inh: 40.5*; ZTA DNA inh: 14.2; LYPLA2 counter: -9.3; PAD4 inh: -5.5; GSTO1 counter: -9.2; EBNA-1 inh conf: -0.4; ZTA counter trip: -1.5

How did COc1ccc(CCNC(=O)CSc2ccc3ccccc3c2)cc1OC do in these assays?
LYPLA1 counter: 1.3; EBNA-1 inh: 8.6; ZTA DNA inh: -7.7; LYPLA2 counter: 1.7; PAD4 inh: -7.8; GSTO1 counter: -4.1

Results for CCN1C(=O)/C(=C2/C=Cc3cc(C)ccc3N2CC)N(C)C1=S ?
LYPLA1 counter: 3.3; EBNA-1 inh: 29.0*; ZTA DNA inh: -3.0; LYPLA2 counter: 7.3; PAD4 inh: -1.4; GSTO1 counter: 9.9; EBNA-1 inh conf: -2.5; ZTA counter trip: -10.0

What do the screens show for `COc1ccc(CNC(=O)CNC(=O)CNS(=O)(=O)c2ccc(C)c(C)c2)cc1`?
LYPLA1 counter: 1.0; EBNA-1 inh: -2.9; ZTA DNA inh: -6.2; LYPLA2 counter: -4.6; PAD4 inh: 0.5; GSTO1 counter: -6.1

What do the screens show for `COc1ccc(Nc2nc(Cl)nc(NCc3ccco3)n2)c(OC)c1`?
LYPLA1 counter: 2.7; EBNA-1 inh: 28.8*; ZTA DNA inh: 1.0; LYPLA2 counter: 4.0; PAD4 inh: -5.0; GSTO1 counter: 10.4; EBNA-1 inh conf: 15.4; ZTA counter trip: -5.9
